Measurements from PubChem BioAssay.
Activity calls are given as the source filed them. Unless noted, the rule behind the calls is not given here.

What was measured:
[1] = A549 cell viability effects, profiling panel, calcein-AM fluorescence, 48 h, basal (AID 1162); details: higher = more signal; note: test concentration not given here
[2] = adipocyte viability effects, profiling panel, cell-based, 3T3-L1 adipocytes, calcein-AM fluorescence, 48 h, basal (AID 1163); details: 3T3-L1 adipocytes viability, higher = more signal; note: test concentration not given here
[3] = HepG2 cell viability effects, profiling panel, calcein-AM fluorescence, 48 h, basal (AID 1164); details: higher = more signal; note: test concentration not given here
[4] = MM1S cell viability effects, profiling panel, calcein-AM fluorescence, 48 h, basal (AID 1165); details: higher = more signal;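 note: viability of MM1S multiple myeloma cells under basal unstimulated conditions; test concentration not given here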
[5] = basal RPMI8226 viability, no added stimulus, profiling panel, cell-based, calcein-AM fluorescence, 48 h, PK04 Diversity Set (AID 1166); details: RPMI8226 myeloma viability, higher = more signal;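 note: cells grown under basal conditions without added stimulus; test concentration not given here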
[6] = basal HepG2 mitochondrial membrane potential changes, profiling panel, cell-based, JC-1 fluorescence, 24 h, 100 nL compound (AID 1167); details: higher = more signal; note: test concentration not given here
[7] = basal 3T3-L1 adipocyte mitochondrial potential changes, profiling panel, cell-based, JC-1 fluorescence, 3T3-L1 adipocytes, 24 h, 100 nL compound (AID 1168); details: JC-1 mitochondrial fluorescence, higher = more signal, called active from +8 up or from −8 down; note: test concentration not given here
[8] = basal RPMI8226 mitochondrial membrane potential changes, profiling panel, cell-based, JC-1 fluorescence, 24 h, 100 nL compound (AID 1169); details: RPMI8226 myeloma, JC-1 mitochondrial potential fluorescence, higher = more signal; note: test concentration not given here
[9] = basal MM1S mitochondrial membrane potential changes, profiling panel, cell-based, JC-1 fluorescence, 24 h, 100 nL compound (AID 1170); details: higher = more signal; note: test concentration not given here
[10] = A549 lung cancer cell viability effects, profiling panel, resazurin fluorescence, 24 h, PK04 Diversity Set (AID 1171); details: higher = more signal, called active from +8 up or from −8 down; note: test concentration not given here
[11] = HepG2 liver cancer cell viability effects, profiling panel, resazurin fluorescence, 24 h, PK04 Diversity Set (AID 1172); details: higher = more signal; note: test concentration not given here
[12] = basal S. cerevisiae growth modulation, no modifier, primary screen, OD600, strain BY4716, 24 h, basal condition (AID 1173); details: OD600, 24 h, higher = more signal, called active from +8 up or from −8 down
[13] = MM1S myeloma cell viability, profiling panel, resazurin fluorescence, basal, 24 h, PK04 Diversity Set (AID 1174); details: higher = more signal, called active from +8 up or from −8 down;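 note: MM1S multiple myeloma cell line; test concentration not given here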
[14] = target: Dihydroorotate dehydrogenase (quinone), mitochondrial (Plasmodium falciparum (isolate 3D7)) (UniProt Q08210); assay: PfDHODH enzyme inhibitors, primary screen, biochemical, C-terminal His tag, absorbance 600 nm (AID 1175); details: DCIP absorbance 600 nm, higher = more signal, called active from +8 up or from −8 down;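 note: recombinant parasite enzyme with a five histidine tag at its C terminus; test concentration not given here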
[15] = P. aeruginosa biofilm formation inhibitors, primary screen, strain PAO1, LB-PBS medium, absorbance 600 nm (AID 1176); note: test concentration not given here; details: P. aeruginosa PAO1 growth/biofilm, A600, 12 h; higher = more signal
[16] = S. cerevisiae RM11-1a growth modifiers, primary screen, strain RM11-1a, OD600, basal, 24 h (AID 1177); details: OD600, 24 h, higher = more signal, called active from +8 up or from −8 down;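 note: cultures grown under basal conditions with no added stressor; test concentration not given here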
[17] = E. coli acrAB mutant growth effects, primary screen, E. coli filamentation inducers, strain DRC39, OD650, 24 h (AID 1178); details: higher = more signal, called active from +8 up or from −8 down;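 note: growth measured as culture turbidity by optical density at 650 nm; test concentration not given here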
[18] = E. coli acrAB mutant growth effects, primary screen, E. coli filamentation inducers, strain DRC39, OD650, 48 h (AID 1179);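 note: screen aims at cell division blockers that make cells filament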; details: E. coli DRC39 delta-acrAB growth, higher = more signal, called active from +8 up or from −8 down
[19] = RPMI8226 myeloma cell viability, profiling panel, resazurin fluorescence, basal, 24 h, PK04 Diversity Set (AID 1180); details: higher = more signal;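 note: RPMI8826 multiple myeloma cell line at 5000 cells per well; test concentration not given here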
[20] = target: E3 ubiquitin-protein ligase XIAP (Homo sapiens) (UniProt P98170); assay: XIAP binders, primary screen, biophysical, small-molecule microarray, fluorescence 635 nm (AID 1181); details: small-molecule microarray binding, higher = more signal;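 note: score merges 667 nm emission and signal to noise over triplicate slides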
Sequence of E3 ubiquitin-protein ligase XIAP (Homo sapiens) (P98170 whole entry, looked up): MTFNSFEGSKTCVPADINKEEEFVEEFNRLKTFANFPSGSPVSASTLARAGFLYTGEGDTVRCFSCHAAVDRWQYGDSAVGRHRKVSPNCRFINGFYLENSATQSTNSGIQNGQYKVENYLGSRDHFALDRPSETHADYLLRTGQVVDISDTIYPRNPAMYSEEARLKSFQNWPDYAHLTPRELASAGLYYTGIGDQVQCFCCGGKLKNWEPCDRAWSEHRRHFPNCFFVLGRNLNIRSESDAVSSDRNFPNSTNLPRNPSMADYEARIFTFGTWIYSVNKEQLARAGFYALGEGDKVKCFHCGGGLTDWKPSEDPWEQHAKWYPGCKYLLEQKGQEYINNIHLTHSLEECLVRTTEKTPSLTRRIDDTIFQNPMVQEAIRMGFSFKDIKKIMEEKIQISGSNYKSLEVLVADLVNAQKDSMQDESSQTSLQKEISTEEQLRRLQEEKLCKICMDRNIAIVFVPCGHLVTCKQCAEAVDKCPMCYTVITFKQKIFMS

Sequence of Dihydroorotate dehydrogenase (quinone), mitochondrial (Plasmodium falciparum (isolate 3D7)) (Q08210 whole entry, looked up): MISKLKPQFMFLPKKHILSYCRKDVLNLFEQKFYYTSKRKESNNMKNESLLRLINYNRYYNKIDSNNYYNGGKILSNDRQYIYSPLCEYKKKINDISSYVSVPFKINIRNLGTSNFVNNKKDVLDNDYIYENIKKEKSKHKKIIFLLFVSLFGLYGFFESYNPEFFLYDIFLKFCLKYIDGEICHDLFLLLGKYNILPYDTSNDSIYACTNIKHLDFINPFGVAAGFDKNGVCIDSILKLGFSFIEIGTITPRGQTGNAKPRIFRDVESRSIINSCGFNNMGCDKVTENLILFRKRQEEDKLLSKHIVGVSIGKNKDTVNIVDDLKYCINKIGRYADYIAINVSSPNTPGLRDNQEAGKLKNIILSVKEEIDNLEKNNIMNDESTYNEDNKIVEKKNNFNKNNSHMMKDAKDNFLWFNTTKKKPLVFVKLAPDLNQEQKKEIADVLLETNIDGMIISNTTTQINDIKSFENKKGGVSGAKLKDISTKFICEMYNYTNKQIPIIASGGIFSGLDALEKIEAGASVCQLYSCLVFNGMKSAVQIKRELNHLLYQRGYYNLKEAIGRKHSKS

| SMILES | z-score [1] | z-score [2] | z-score [3] | z-score [4] | z-score [5] | z-score [6] | z-score [7] | z-score [8] | z-score [9] | z-score [10] | z-score [11] | z-score [12] | z-score [13] | composite z-score [14] | z-score [15] | z-score [16] | z-score [17] | z-score [18] | z-score [19] | composite z-score [20] |
| --- | --- | --- | --- | --- | --- | --- | --- | --- | --- | --- | --- | --- | --- | --- | --- | --- | --- | --- | --- | --- |
| CC(CCN1CCc2nc(-c3ccccc3)c(-c3ccccc3)cc2C1)=NOC[C@@H](O)[C@H]1O[C@@H]2OC(C)(C)O[C@@H]2[C@H]1O | 1.89 | -0.144 | 1.62 | -2.72 | -0.676 | 2.55 | -1.54 (inactive) | -0.109 | 0.0398 | -0.555 (inactive) | -0.31 | -3.84 (inactive) | -1.06 (inactive) | -0.897 (inactive) | 0.359 (inactive) | -0.187 (inactive) | 1.39 (inactive) | 0.431 (inactive) | -0.776 | 0.145 |
| COc1ccc(O[C@H]2C=C[C@@H](c3ccccc3)O[C@@H]2COC(=O)CCC(C)=NOC[C@@H](O)[C@H]2O[C@@H]3OC(C)(C)O[C@@H]3[C@H]2O)cc1 | 1.11 | -0.519 | 0.26 | 0.152 | -0.0547 | -0.42 | 0.157 (inactive) | -0.299 | -0.199 | 0.138 (inactive) | 0.0784 | -0.727 (inactive) | 0.0383 (inactive) | -1.15 (inactive) | -0.348 (inactive) | 0.28 (inactive) | 1.18 (inactive) | -1.02 (inactive) | 1.04 | -0.0559 |
| Cc1ccc(S(=O)(=O)N[C@@H]2COC(=O)[C@@H](C)COC(=O)CC=C[C@H]2C)cc1 | -0.168 | 0.996 | 0.617 | 0.0281 | 0.587 | 0.0622 | -0.396 (inactive) | 0.62 | 0.743 | 0.0709 (inactive) | 0.0896 | 0.426 (inactive) | 0.258 (inactive) | 0.264 (inactive) | -0.413 (inactive) | 1.02 (inactive) | 0.155 (inactive) | -0.73 (inactive) | -0.0722 | 0.214 |
| O=C1[C@H]2[C@H]3[C@H](O)[C@H](O)CC(=NOC[C@@H](O)COCc4ccco4)[C@H]3CC[C@H]2C(=O)N1Cc1ccccc1 | 0.172 | 0.194 | -1.46 | 0.455 | -2.06 | 0.176 | -0.161 (inactive) | 0.714 | -0.441 | 0.968 (inactive) | 1.57 | -1.34 (inactive) | 0.737 (inactive) | -0.336 (inactive) | 0.377 (inactive) | -1.36 (inactive) | -0.194 (inactive) | -0.22 (inactive) | 1.1 | -0.0749 |
| COC(=O)CC=C[C@@H](C)[C@@H](C=NOC(C)CN1CCCc2nc(C)c(C)cc21)OC (stereo not given in full) | 0.756 | -0.274 | 0.125 | 0.0457 | 0.142 | -0.16 | 0.111 (inactive) | -0.194 | -0.259 | -0.399 (inactive) | -0.412 | 0.0692 (inactive) | 0.141 (inactive) | -0.781 (inactive) | -0.537 (inactive) | -0.151 (inactive) | -0.222 (inactive) | -0.0403 (inactive) | -1.26 | 0.137 |
| CC(CCN1CCCCc2nc(C)c(C)cc21)=NOC[C@@H](C)[C@H](OCc1ccccc1)C(C)C | 0.139 | 0.588 | 1.39 | -1.5 | 0.327 | -0.728 | 0.155 (inactive) | 0.0506 | -1.06 | -0.472 (inactive) | -0.345 | -2.36 (inactive) | -0.13 (inactive) | -1.46 (inactive) | 0.147 (inactive) | -2.61 (inactive) | -1.22 (inactive) | 0.0039 (inactive) | 0.0342 | 0.0153 |
| COc1ccc(COC(=O)NN=C2C[C@@H](O)[C@@H](O)[C@@H]3[C@@H]4C(=O)N(c5ccc(F)cc5F)C(=O)[C@@H]4CC[C@H]23)cc1 | 0.0819 | 0.232 | -1.01 | 0.698 | -0.887 | 0.361 | -0.982 (inactive) | -0.112 | -1.07 | 0.764 (inactive) | -0.238 | -0.291 (inactive) | 0.317 (inactive) | 0.0067 (inactive) | 0.307 (inactive) | -0.461 (inactive) | -0.0692 (inactive) | 0.138 (inactive) | 0.643 | 0.0674 |
| CCOC(=O)NN=C1C[C@@H](O)[C@@H](O)[C@@H]2[C@@H]3C(=O)N(c4cccc(Oc5ccccc5)c4)C(=O)[C@@H]3CC[C@H]12 | 0.285 | 1.01 | -0.0233 | 0.0687 | 0.443 | 1.03 | 0.675 (inactive) | 0.00981 | -1.56 | -0.263 (inactive) | 0.287 | -0.946 (inactive) | -1.12 (inactive) | -1.59 (inactive) | 1.05 (inactive) | -1.39 (inactive) | 0.0624 (inactive) | -0.642 (inactive) | 0.529 | -0.106 |
| O=C(NN=C1C[C@@H](O)[C@@H](O)[C@@H]2[C@@H]3C(=O)N(C4CCCCC4)C(=O)[C@@H]3CC[C@H]12)OCc1ccccc1 | 0.215 | 0.0766 | -0.822 | -0.816 | -0.284 | -1.14 | -0.458 (inactive) | 0.219 | 0.703 | -0.401 (inactive) | -0.383 | 0.112 (inactive) | -0.531 (inactive) | -0.135 (inactive) | 0.307 (inactive) | -0.182 (inactive) | 0.061 (inactive) | -0.0133 (inactive) | -0.901 | 0.0942 |
